HepG2 tox-1 = qHTS for Inhibitors of TGF-b: Cytotox Counterscreen | HepG2 CAGA-GFP viability, ATP luminescence, 18 h | Potency, µM (highest dose often 46.1 µM), actives largely listed as cytotoxic | 410,000 tested, 0.76% active | AID 588856, 2011
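CellTiter-Glo luminescence gave cytotoxicity after 18 hours at 37 degrees C. The cells were HepG2 CAGA-GFP in 1% FBS DMEM, stimulated with 500 pg/mL TGF-beta after compound addition. %Activity was normalised to no-cell wells (complete cell-killing) and DMSO (no toxicity), and curves were fitted and classified.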
TGFb inhibitor = qHTS for Inhibitors of TGF-b; HepG2 CAGA-GFP TGF-b/SMAD3 reporter, GFP fluorescence, 18 h; TGF-beta stimulated, 500 pg/mL final; Potency, µM (highest dose often 46.1 µM), actives largely listed as inhibitors; 410,000 tested, 1.2% active; AID 588855, 2011; further: nearly all actives have a fitted effect of over 65% in size
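Using HEPG2 CAGA-GFP reporter cells at 1000 cells/well, we pinned test compounds, stimulated with recombinant TGF-beta (500 pg/mL final) and measured total well GFP after 18 h.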
ATXN2 expr inh = Primary qHTS for Inhibitors of ATXN expression | Potency, µM (titrated, usually from 57 µM), usual class: inhibitors | 360,000 tested, 0.72% active | HEK-293 ATXN2-luciferase reporter, luminescence, 24 h; further: nearly all actives have a fitted effect of over 55% in size
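ATXN2-luciferase reporter cells (luciferase flanked by upstream and downstream ATXN2 gene portions) were treated 24 h at 37 °C with compounds at up to 57 uM. SteadyGlo luminescence gave expression; GF-AFC fluorescence gave viability.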
KB-3-1 cytotox = qHTS assay for MDR1-selective chemotherapeutics: Primary screen using the parental adenocarcinoma cell KB-3-1; KB-3-1 viability, CellTiter-Glo ATP luminescence, 72 h; 400,000 tested, 1.4% active; Potency, µM (titrated, usually from 46.1 µM), actives largely listed as cytotoxic; further: nearly all actives have a fitted effect of over 60% in size
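Cytotoxicity in the drug-sensitive parental line KB-3-1 was scored as loss of CellTiter-Glo luminescence following 72 h incubation with compound. Values come from curve fitting of normalized concentration-response data.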
S2 tox = Viability Counterscreen for Primary qHTS for Inhibitors of ATXN expression; S2 cells (HEK-293 line with an ATXN2-luciferase reporter) viability, CellTiter-Fluor protease fluorescence, 24 h; 400,000 tested, 0.49% active; Potency, µM (top dose mostly 56.7 µM), actives largely listed as cytotoxic; AID 651635, 2014; further: nearly all actives have a fitted effect of over 40% in size
KB-V1 cytotox = qHTS assay for MDR1-selective chemotherapeutics: Primary screen using the drug-selected MDR subline cells KB-V1 | KB-V1 MDR cells viability, CellTiter-Glo, 72 h | Potency, µM (series often up to 46.1 µM), hits mostly cytotoxic | 400,000 tested, 3.4% active | AID 1347076, 2019; further: nearly all actives have a fitted effect of over 60% in size
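KB-V1 cells (P-gp-expressing MDR subline of KB-3-1) in phenol-red-free DMEM with 10% FBS were exposed to library compounds over a concentration series for 72 h at 37 degrees C. Viability read by CellTiter-Glo luminescence; concentration-effect curves fitted after normalization.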
TGFb CAGA inh = qHTS for Inhibitors of TGF-b: Confirmation of Cherry Picks; shares compounds with TGFb inhibitor; HepG2 CAGA-GFP TGF-b reporter, GFP fluorescence, 18 h; cells stimulated with TGF-beta, 500 pg/mL; Potency, µM (series often up to 46.1 µM), actives largely listed as inhibitors; 1,600 tested, 63% active; further: nearly all actives have a fitted effect of over 65% in size
HepG2 tox-2 = qHTS for Inhibitors of TGF-b: Cytotox Counterscreen for Cherry Picks; shares compounds with TGFb inhibitor; HepG2 CAGA-GFP viability, ATP luminescence, 18 h; cells stimulated with TGF-beta, 500 pg/mL; Potency, µM (titrated, usually from 46.1 µM), hits mostly inhibitors; 1,600 tested, 27% active; further: nearly all actives have a fitted effect of over 70% in size
CCL64 TGFb inh = qHTS for Inhibitors of TGF-b: CCL64 Cells Orthogonal Assay for Cherry Picks; shares compounds with TGFb inhibitor; CCL64 CAGA-GFP reporter, TGF-b stimulated, GFP fluorescence, 18 h; Potency, µM (doses to about 46.1 µM), actives largely listed as inhibitors; 1,600 tested, 41% active; further: nearly all actives have a fitted effect of over 65% in size
COP TGFb inh = qHTS for Inhibitors of TGF-b: Hit Validation in HepG2 Cells using COP promoter; shares compounds with TGFb inhibitor; HepG2 COP-GFP TGF-b reporter, GFP fluorescence, 18 h; cells stimulated by added recombinant TGF-beta; Potency, µM (top dose mostly 46.1 µM), most hits filed as inhibitors; 1,600 tested, 3% active; AID 720537, 2013; further: nearly all actives have a fitted effect of over 70% in size
Large screens that a line does not name were inactive (follow-up assays come after a bar, where shown). Only some compounds are listed: those with a hit (about 5.9% of all), similar ones and a draw of the others. The call rests on the fitted dose curve; in most records, active means well fitted curve in the direction sought with a large enough effect; inconclusive means small, poorly fitted or top-dose-only effect, or another doubt; inactive means no such curve, though single readings can be large; an effect the other way counts as inactive or inconclusive.

CC(C)c1ccc(/C=C(\c2nc3ccccc3[nH]2)S(=O)(=O)c2ccccc2)cc1	HepG2 tox-1 10µM, TGFb inhibitor 7.9µM, ATXN2 expr inh inconclusive, KB-3-1 cytotox inconclusive, S2 tox inconclusive, KB-V1 cytotox 2.6µM | TGFb CAGA inh 16µM | HepG2 tox-2 10µM | CCL64 TGFb inh 4.6µM | COP TGFb inh inactive
COc1ccc(Cc2c(-c3ccccc3)nc3ccc(Br)cn23)c(C)c1	TGFb inhibitor 10µM, KB-3-1 cytotox inconclusive, S2 tox inconclusive | TGFb CAGA inh inconclusive | HepG2 tox-2 inconclusive | CCL64 TGFb inh inconclusive | COP TGFb inh inactive
Brc1cccc(-c2nc3ccc(Br)cn3c2Cc2ccsc2)c1	TGFb inhibitor 11µM, S2 tox inconclusive | TGFb CAGA inh 23µM | HepG2 tox-2 inconclusive | CCL64 TGFb inh inconclusive | COP TGFb inh inactive
COc1ccc(NC(=O)CNC(c2ccccc2)c2ccccc2)cc1Cl	TGFb inhibitor 11.2µM, KB-V1 cytotox inconclusive | TGFb CAGA inh inconclusive | HepG2 tox-2 inactive | CCL64 TGFb inh inconclusive | COP TGFb inh inactive
O=C(Nc1ccc(S(=O)(=O)N2CCCC2)cc1)Nc1ccc(F)cc1F	none
CCOC(=O)c1c(-c2ccc(C)cc2)csc1NC(=O)c1cc(=O)c2cc(C)cc(C)c2o1	none
Cc1ccc(Cl)cc1N1CCN(C(=O)c2cc3c(=O)[nH]c4ccccc4c3n2C)CC1	TGFb inhibitor inconclusive, KB-3-1 cytotox inconclusive, S2 tox inconclusive, KB-V1 cytotox 7.3µM | TGFb CAGA inh inconclusive | HepG2 tox-2 inconclusive | CCL64 TGFb inh inactive | COP TGFb inh inactive
Oc1c(C(c2ccccn2)N2CCCCC2)cc(Cl)c2cccnc12 (stereo not drawn)	TGFb inhibitor 7.94µM, ATXN2 expr inh inconclusive, KB-3-1 cytotox inconclusive, KB-V1 cytotox inconclusive | TGFb CAGA inh inconclusive | HepG2 tox-2 inconclusive | CCL64 TGFb inh inconclusive | COP TGFb inh inactive
O=C(c1ccccc1)c1ccc(Cn2cc(CCCO)nn2)cc1	TGFb inhibitor inconclusive
COc1ccc(/C=N/NC(=O)c2cccc(NC(=O)c3ccccc3Cl)c2)cc1OC	none
COc1cc(C(=O)N/N=C(\C)c2ccccn2)cc(OC)c1OC	TGFb inhibitor 1.3µM, KB-3-1 cytotox 6.5µM, KB-V1 cytotox 7.3µM | TGFb CAGA inh 7.3µM | HepG2 tox-2 inactive | CCL64 TGFb inh 3.7µM | COP TGFb inh inactive
CCCn1c2ccccc2c2cnn(CC(=O)NCCc3ccc(S(N)(=O)=O)cc3)c(=O)c21	none
Cc1ccc(-c2csc(Cc3nc(-c4cc5ccccc5oc4=O)cs3)n2)cc1	TGFb inhibitor inconclusive, KB-V1 cytotox inconclusive | TGFb CAGA inh inconclusive | HepG2 tox-2 inactive | CCL64 TGFb inh inactive | COP TGFb inh inactive

Compound activity: PubChem BioAssay, National Center for Advancing Translational Sciences (NCATS)
